HEK293 tox: cytotoxic in the GLP-1 receptor inverse agonist counter-screen; AID 624418; Potency, µM (highest dose often 38.3 µM), for the others: at the highest dose activity change, negative = inhibition, usual class: inhibitors; HEK293 cAMP-luciferase reporter cells, luminescence, 24 h; 410,000 compounds, 0.13% hits;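 also: loss of luciferase light is scored as toxicity; potency is read from the fitted curve at half-maximal effect; % is scaled to controls: 0 for no effect and ±100 for the full control effect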
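A 23 nL compound transfer followed 12 hours of cell culture at 37 deg C; exposure then lasted 24 hr. Luciferase assay detection reagent was dispensed and plates read for luminescence after a 12 min room-temperature wait.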
PTHR1 ag: activates the human parathyroid hormone receptor PTHR1. Q03431. Potency, µM (titrated, usually from 115 µM), inactives show at the top dose activation, actives largely listed as activators. HEK293 GP2 PTHR1 cells, GloSensor cAMP luminescence, 1 h. 410,000 compounds, 0.075% hits. AID 743266; also: potency is read from the fitted curve at half-maximal effect; nearly all actives have a fitted effect of over 55% in size
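HEK-293-derived GP2 cells expressing PTHR1 and a GloSensor cAMP reporter, 3,000/well, plated overnight, given luciferin plus IBMX (each 0.5 mM as added) for 1 h at 37 °C, then compound for 1 h at 37 °C. Luminescence was read after 15 min at room temperature.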
GLP1R ag: agonists of human GLP-1 receptor; HEK293 GLP-1R CRE-luciferase, luminescence, 4-6 h; cells express a hypersensitive GLP-1R form; Potency, µM (highest dose often 45.6 µM), for the others: top-dose activation, usual class: activators; 380,000 compounds, 0.007% hits; AID 624172; also: potency is read from the fitted curve at half-maximal effect; % of control where 0% means no effect
Target sequence (P43220 whole entry, looked up): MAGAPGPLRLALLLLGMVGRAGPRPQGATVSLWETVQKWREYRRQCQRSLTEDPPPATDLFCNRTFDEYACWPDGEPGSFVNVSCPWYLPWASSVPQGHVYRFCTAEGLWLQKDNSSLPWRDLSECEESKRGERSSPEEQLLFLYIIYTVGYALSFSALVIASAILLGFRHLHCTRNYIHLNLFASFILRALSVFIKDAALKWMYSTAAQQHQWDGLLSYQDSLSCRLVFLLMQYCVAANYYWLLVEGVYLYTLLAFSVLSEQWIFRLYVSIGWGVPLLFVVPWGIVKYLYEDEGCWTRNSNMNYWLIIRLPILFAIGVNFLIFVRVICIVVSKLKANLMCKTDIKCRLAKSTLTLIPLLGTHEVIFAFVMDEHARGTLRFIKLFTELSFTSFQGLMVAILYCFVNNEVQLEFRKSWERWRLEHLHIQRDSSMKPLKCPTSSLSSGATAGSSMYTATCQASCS
GLP-1R inv ag: GLP-1 receptor (human) inverse agonism. P43220. HEK293 GLP-1R CRE-luciferase, luminescence, 24 h; GLP-1R form is constitutively active. Potency, µM (highest dose often 38.3 µM), for inactives: top-dose activity change, negative = inhibition, most hits filed as inhibitors. 410,000 compounds, 1.6% hits; also: potency is read from the fitted curve at half-maximal effect; % is scaled to controls: 0 for no effect and ±100 for the full control effect; nearly all actives have a fitted effect of over 55% in size
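Using stably transfected HEK293 (constitutively active GLP-1R, cAMP-luciferase reporter), compounds were incubated 24 hr and luciferase measured by luminescence.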
TSHR antagonist: antagonists of human thyroid stimulating hormone receptor | P16473 | TSHR-expressing cells, TSH-stimulated cAMP HTRF, 2 h; hits give low values | activity change, negative = inhibition, % at 11.5 µM | 330,000 compounds, 0.2% hits;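 active = activity change below a set negative limit, meaning inhibition stronger than a set level, cut at about -70% in these data; inconclusive = activity change between two set negative limits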; also: % is scaled to controls: 0 for no effect and ±100 for the full control effect
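Read-out is FRET at 665 nm (cryptate excitation 337 nm) from a cryptate-tagged anti-cAMP antibody, competed by cell cAMP against cAMP-d2. Compounds are tested on freshly harvested TSHR cells challenged with 4nM TSH (EC80) for 2 hours at 37 deg C.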
* = called active by the depositor; i = inactive; ? = inconclusive; · = no result given; [ ] = remark or other dose. Only some compounds are listed: those with a hit (about 1.8% of all), similar ones and a draw of the others. Unless noted, calls follow the shape of the dose curve; as a rule, active = well fitted curve in the direction sought with a large enough effect; inconclusive = small, poorly fitted or top-dose-only effect, or another doubt; inactive = no such curve, though single readings can be large; an effect the other way counts as inactive or inconclusive.

SMILES	HEK293 tox	PTHR1 ag	GLP1R ag	GLP-1R inv ag	TSHR antagonist
O=C(NCC1CCN(Cc2cccc(Cl)c2)CC1)Nc1ccccc1Cl	-8%	i	10%	10µM*	-1
CCOc1ccc(CNC(=O)C2Cc3cc(S(=O)(=O)N4CCCCCC4)ccc3N2C(C)=O)cc1 (centres undefined)	-2%	-50%	1%	5%	·
COc1ccc(NC(=O)CSc2nc(-c3ccccc3)cc(-c3cc(OC)c(OC)c(OC)c3)c2C#N)c(OC)c1	-1%	-19%	·	-2%	·
COc1cccc(C2c3[nH]c4ccccc4c3CCN2Cc2cccn2-c2ncccn2)c1 (centres undefined)	3%	-33%	-4%	?	0
Cc1oc2ncnc(N3CCOCC3)c2c1C(=O)N1CCN(c2cccc(C(F)(F)F)c2)CC1	3%	-9%	·	-3%	·
CCOc1ccc(-c2cc(CCCC(=O)NCCc3ccc(OCC)c(OCC)c3)no2)cc1	0%	?	1%	1%	·
CCOC(=O)c1c(C)c(C)n(Cc2cccc(OC)c2OC)c1C	10%	-94%	10%	?	2
CCN(CC)C(=O)c1ccc2c(c1)N(Cc1c(F)cccc1Cl)C(=O)c1ccccc1S2	-6%	-1%	-5%	?	·
Cc1ccc(Cn2c(=O)c3c(nc4n3CCN4c3cc(C)cc(C)c3)n(C)c2=O)cc1	0%	-17%	·	9%	·
CC1Cc2ccccc2N1S(=O)(=O)c1cnc(Cl)c(Cl)c1 (centres undefined)	0%	-38%	3%	?	-8
Cc1ccc(C2NC(c3ccc(C)cc3)C([N+](=O)[O-])C(C)(C)C2[N+](=O)[O-])cc1 (centres undefined)	45%	i	1%	?	4
Cc1ccccc1-n1nnnc1SCC(=O)Nc1ccc(S(=O)(=O)N2CCCC2)cc1	-13%	-19%[57.5 µM]	3%	11µM*	2
CCCCCCCCN1[C@@H](CC(=O)OCC)c2ccc(C(F)(F)F)cc2S1(=O)=O	-21%	-25%	-4%	10µM*	·
COC(=O)c1ccc(C(=O)OC)c(NC(=O)CSCc2ccc(Br)cc2)c1	-18%	-25%	-1%	7.9µM*	-13
CCCN(CCC)CC(O)CN(c1ccccc1)S(=O)(=O)c1ccc(C)cc1 (centres undefined)	-24%	i	0%	?	-5
CC1=NN(C(=O)CSCc2ccccc2)C(O)(c2ccc(Cl)cc2)C1 (centres undefined)	17%	-95%	-4%	?	-4
Cn1cc(/C=N/Nc2ccccc2)c2ccccc21	-37%	i	-4%	11µM*	2
CC(C)Cc1ccc(C(C)C(N)=Nc2ccc(O)cc2)cc1 (centres undefined)	?	-6%	13%	13µM*	·
CC(C)(C)c1ccc(OCCn2cc(C(=O)c3ccco3)c3ccccc32)cc1	-21%	3%	·	7.9µM*	·
Cc1cc(C)c(S(=O)(=O)N2CCCCC2)cc1N(C)S(=O)(=O)c1ccc(Cl)cc1	-8%	-15%	-3%	13µM*	0
CNC(=S)N(Cc1ccc(OC)cc1)C1CC(=O)N(c2ccc(Cl)cc2)C1=O (centres undefined)	-16%	-40%	-2%	11µM*	47
Cc1ccccc1N1CCN(C2CCCN(C(=O)c3cnsn3)C2)CC1 (centres undefined)	-15%	i	1%	?	-105*
Cc1ccc(C(=O)Cn2c(=N)n(CCN3CCOCC3)c3ccccc32)cc1	2.5µM*	-9%	5%	?	-29
O=C(Nc1ccccc1C(F)(F)F)c1ccc(CN2CCC(Cc3ccccc3)CC2)cc1	?	-10%[57.5 µM]	-2%	8.9µM*	11
Cc1ccc(CNC(=O)NCc2noc3ccc(C)cc23)cc1	-6%	i	·	-5%	·
SMILES	HEK293 tox	PTHR1 ag	GLP1R ag	GLP-1R inv ag	TSHR antagonist
O=C(Nc1ccc(S(=O)(=O)N2CCOCC2)cc1)c1cc(-c2cc(Cl)ccc2O)n[nH]1	?	-33%	-5%	3.5µM*	-5
Cc1ccc(S(=O)(=O)Nc2ccccc2NS(=O)(=O)c2ccc(C)cc2)cc1	-15%	-31%	-2%	-14%	·
O=S(=O)(O)OCC1OC(COS(=O)(=O)O)(C2(OS(=O)(=O)O)OC(CO)C(OS(=O)(=O)O)C(OS(=O)(=O)O)C2OS(=O)(=O)O)C(OS(=O)(=O)O)C1OS(=O)(=O)O (centres undefined)	·	·	15%	·	·
CC(CSC(=O)c1ccccc1)C(=O)N1CC(Sc2ccccc2)CC1C(=O)O (centres undefined)	·	·	3%	·	·
COc1cc(Nc2c(C#N)cnc3cc(OCCCN4CCN(C)CC4)c(OC)cc23)c(Cl)cc1Cl	·	·	6%	·	·
O=C(CN1C(=O)c2ccccc2S1(=O)=O)c1ccc(OC(F)F)cc1	6%	-34%	-24%	?	5

Bioassay records deposited in PubChem BioAssay by National Center for Advancing Translational Sciences (NCATS).
